{"source": "paper PMC5540273", "about": "(PLoS ONE, 2017);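 note: kd values determined as follow-up on hits from a single-replicate KINOMEscan panel screen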", "data": [{"tested_on": "ROCK2", "units": {"Kd": "nM"}, "values": [{"compound": "O=S(=O)(c1ccc(-c2ccnc3[nH]ccc23)cc1)N1CCCC1", "note": "[GSK846226]", "Kd": 350}, {"compound": "CSc1nn2c(=O)cc(N3CCOCC3)nc2n1Cc1cccc(C(F)(F)F)c1C", "note": "[GSK2363608]", "Kd": 82}, {"compound": "CC1=C(C(=O)Nc2cc3cn[nH]c3cc2F)C(c2ccc(C(F)(F)F)cc2)CC(=O)N1", "note": "(stereo not drawn) [GSK429286]", "Kd": 2.7}]}, {"tested_on": "T1, RSK4(Kin.Dom.2-C-terminal)", "T1 construct": "gene RPS6KA6", "units": {"Kd": "nM"}, "values": [{"compound": "CS(=O)(=O)c1ccc(-c2c(-c3ncn[nH]3)sc(N3CCOCC3)c2C#N)cc1", "Kd": "> 10000"}, {"compound": "Fc1cc(Cl)ccc1Nc1ccnc2cc(-c3ccc(CN4CCCCC4)o3)ccc12", "note": "[GW560116]", "Kd": 670}, {"compound": "Fc1cc(Cl)ccc1Nc1ccnc2cc(I)ccc12", "note": "[GW551191]", "Kd": 730}]}, {"tested_on": "SLK", "units": {"Kd": "µM"}, "values": [{"compound": "COc1cc2ncn(-c3cc(OCC4CCCO4)c(C(N)=O)s3)c2cc1OC", "note": "(stereo not drawn) [GSK204607]", "Kd": "> 10"}, {"compound": "Cc1ccccc1-n1cnc2c(N)ncnc21", "note": "[SKF-97510]", "Kd": "> 10"}, {"compound": "CN(C)CCN(C)C(=O)c1cc(-c2ccncc2)c(-c2ccc(Cl)c(O)c2)o1.Cl.Cl", "note": "[SB-710397]", "Kd": 3.6}]}]}
